TDP1 cell CPT: growth inhibition of DT40 Tdp1-/-;hTDP1 cells with camptothecin (screen for TDP1 inhibitors). Potency, µM (top dose mostly 46.2 µM), for the others: top-dose activity change, negative = growth inhibition, hits mostly inhibitors. chicken DT40 Tdp1-/-;hTDP1 cells + 20 nM CPT, ATP luminescence, 48 h. hit rate 12% among 420,000; note: % is set by controls: 0 for no effect and ±100 for the full control effect; nearly all actives have a fitted effect of over 55% in size
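Cell growth measured by CellTiter-Glo luminescence after a minimum 48 h, 37 C compound exposure with 20 nM CPT in Tdp1-knockout DT40 cells stably expressing hTDP1, seeded 400/well; qHTS titration format.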
TDP1 block: blocks human tyrosyl-DNA phosphodiesterase 1; Q9NUW8; recombinant TDP1, AlphaScreen DNA substrate cleavage; Potency, µM (doses to about 130 µM), for inactives: at the top dose activity change, negative = inhibition, usual class: inhibitors; hit rate 0.28% among 350,000; AID 485290; note: % is set by controls: 0 for no effect and ±100 for the full control effect; nearly all actives have a fitted effect of over 40% in size
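AlphaScreen read-out: signal falls as enzyme removes the 3' tyrosine-FITC from a 5'-biotinylated DNA oligo (15 nM, 5 min, RT). Enzyme was E. coli-made recombinant Tdp1 at 1 nM, exposed to compound for 15 min beforehand; beads 10 ug/ml, 10 min.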
DT40 TDP1 no CPT: qHTS for Inhibitors of human tyrosyl-DNA phosphodiesterase 1 (TDP1): qHTS in cells in absence of CPT | DT40 Tdp1-/- hTDP1 cells, no CPT, ATP luminescence, 48 h | Potency, µM (top dose mostly 46.2 µM), for the others: at the top dose activity change, negative = growth inhibition, actives largely listed as inhibitors | hit rate 15% among 420,000 | AID 686978, 2013; note: % is set by controls: 0 for no effect and ±100 for the full control effect; nearly all actives have a fitted effect of over 55% in size
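Growth of hTDP1-complemented DT40 Tdp1-knockout cells is measured by ATP luminescence after at least 48 hr compound exposure at 37 °C, with DMSO substituting for the 20 nM CPT used in the parallel screen.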
ClpP mod: qHTS Assay for Activators of ClpP | ATP-dependent Clp protease proteolytic subunit (Bacillus subtilis (strain 168)), P80244 | purified B. subtilis ClpP, FRET peptide cleavage, 20 min | Potency, µM (titrated, usually from 57.5 µM), for the others: at the top dose activity change, negative = active | hit rate 1.9% among 340,000 | AID 651965, 2013; active = well fitted falling curve with a large enough effect; inconclusive = small, poorly fitted or top-dose-only effect; inactive = no such curve, though single readings can be large or run the other way; note: the source files actives as falling curves though it sought activators and does not explain the sign; nearly all actives have a fitted effect of over 65% in size
Target sequence (P80244 whole entry, looked up): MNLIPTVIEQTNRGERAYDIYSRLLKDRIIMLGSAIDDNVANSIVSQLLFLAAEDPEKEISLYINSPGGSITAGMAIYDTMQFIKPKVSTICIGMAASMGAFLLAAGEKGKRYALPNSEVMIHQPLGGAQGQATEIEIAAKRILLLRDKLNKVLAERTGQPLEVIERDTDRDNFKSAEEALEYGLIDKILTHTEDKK
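FRET quenching reversal measured ClpP activation: 10 microg/mL B. subtilis ClpP at pH 8 with the FRET-FV decapeptide, read at 430 nm after 320 nm excitation. The 20-min minus 0-min signal was scaled between DMSO/no-enzyme wells and ADEP (5.8 microM final).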
The depositor's hits bear a star; ? = inconclusive; . = not tested or not shown; [ ] = dose if it differs, or a comment. Rows were chosen to be rich in hits. Some 17% of all compounds tested hit in one or more screens of this group. Unless noted, calls come from the whole dose curve; as a rule, active = well fitted curve in the direction sought with a large enough effect; inconclusive = small, poorly fitted or top-dose-only effect, or another doubt; inactive = no such curve, though single readings can be large; an effect the other way counts as inactive or inconclusive. Potency is the fitted concentration of half-maximal effect.

SMILES	TDP1 cell CPT	TDP1 block	DT40 TDP1 no CPT	ClpP mod
COCCOC(=O)C(C#N)c1nc2ccccc2nc1N1CCN(Cc2ccccc2)CC1 (stereo not drawn)	23µM*	7%	16µM*	-28%
CCc1ccc(CN(C)C(=O)CCc2nnc(CCc3cccc(OC)c3)o2)nc1	?	2%	?	-2%
COc1cccc(C2=NC(C)(C)NC(c3ccccc3O)C2)c1 (stereo not drawn)	15µM*	5%	18µM*	-2%
Cc1ccc(NC(=O)C(=O)NCCCN2CCOCC2)c(C)c1	-12%	.	-1%	0%
Clc1ccc(CNc2cc(-c3ccccc3)nc3nncn23)cc1	16µM*	-2%	13µM*	-25%
O=C(CN1CCN(S(=O)(=O)N2CCOCC2)CC1)Nc1cc(Cl)ccc1Cl	-22%	.	?	.
COc1ccc(Cl)cc1N(C)C(=O)Cn1cnc2sc(C)c(S(=O)(=O)N3CCN(c4ncccn4)CC3)c2c1=O	-25%	7%	?	-12%
CCCCc1ccc(NC(=O)C2(C)Cc3ccccc3C(=O)O2)cc1 (stereo not drawn)	?	-3%	?	0%
CCc1nn2c(=O)cc(COC(=O)c3ccc(NC(=O)COc4ccccc4C)cc3)nc2s1	12%	1%	-24%	0%
COc1ccc(CCNC(=O)c2ccc(CS(=O)(=O)Cc3ccc(C)cc3)o2)cc1OC	?	.	23µM*	0%
Cc1cccc(Cn2ncc(Cl)c(Cl)c2=O)c1	12µM*	1%	9.2µM*	-1%
C[C@]12C(=O)N(c3ccccc3)C(=O)N1[C@@H]1c3ccccc3OC[C@@H]1[C@H]2c1ccccc1	15µM*	.	16µM*	0%
COc1ccc(S(=O)(=O)c2c(Nc3c(C)cccc3C)sc(C(=O)c3ccc(F)cc3)c2N)cc1	5.8µM*	8%	5.2µM*	-23%
O=C(Nc1ccccc1N1CCOCC1)c1cc2ccccc2o1	16µM*	7%	-26%	.
Cc1ccc(NS(=O)(=O)c2ccc3c(ccn3C)c2)cc1C	.	0%	.	.
COc1ccc2c(c1)CC/C(=C\Nc1ccc3c(c1)OCO3)C2=O	15µM*	9%	?	0%
O=C(CSc1nnc(-c2ccccc2F)n1C1CCCCC1)N1CCCC1	-24%	4%	-23%	-2%
COc1cccc(OCc2ccc(Cl)cc2)c1C#N	?	-7%	18µM*	-2%
O=C(Nc1ccc(Br)cc1F)N1CCC(CN2CCc3ccccc3C2)CC1	?	0%	?	-4%
O=C(Nc1cccc(S(=O)(=O)C(F)F)c1)c1ccc(S(=O)(=O)N2CCOCC2)cc1	-15%	5%	18µM*	-1%
CN1C(=O)c2ccccc2Sc2ccc(NC(=O)COc3ccc(Cl)cc3)cc21	21µM*	7%	12µM*	-2%
CC(=O)NC(C)(c1ccccc1)c1nc(-c2cc(F)cc(F)c2)cs1 (stereo not drawn)	?	.	?	0%
COc1cc(C(=O)N(Cc2ccc(N(C)C)cc2)CC2CCCO2)cc(OC)c1OC (stereo not drawn)	-28%	0%	?	0%
Cc1ccc(C)c(CC(=O)N2CCCC(c3cc(C(=O)NCc4ccccc4)no3)C2)c1 (stereo not drawn)	?	.	?	-3%
CCC(CC)NCC(O)COc1ccc(Br)cc1 (stereo not drawn)	?	.	21µM*	.
SMILES	TDP1 cell CPT	TDP1 block	DT40 TDP1 no CPT	ClpP mod
CCc1ccccc1S(=O)(=O)Cc1ccc(C(=O)NCCc2ccc(C)cc2)o1	?	0%	29µM*	0%
CN(CC(=O)Nc1ccc(Cl)c(C(F)(F)F)c1)C(=O)Cc1cccs1	?	1%	?	-1%
Fc1ccc(-n2c(-c3ccc4ccccc4n3)n[nH]c2=S)cc1	9%	-3%	1%	-4%
O=C(Nc1cccc(-c2cccc(F)c2)c1)C1CCN(Cc2ccc(CO)o2)CC1	?	6%	?	1%
CNC[C@H](O)[C@H](O)[C@H](O)[C@H](O)CO	.	11%[21 µM]	.	.
CCOC(=O)C1(Cc2ccc(OC)cc2)CCN(C(=O)c2cc(C)on2)CC1	-26%	2%	?	-4%
COC(=O)c1sc(NC(=O)c2cc(C)on2)nc1C	-13%	4%[56.1 µM]	20%	-1%
CC(=O)Nc1nc(C)c(C(C)=O)s1	15µM*	5%	?	1%
Clc1ccc2c(NCc3ccco3)ncnc2c1	15µM*	8%	13µM*	-2%
CC(=O)Nc1ccc(NC(=O)C(C)Sc2nc3ccccc3c(=O)n2CC2CCCO2)cc1 (stereo not drawn)	?	.	?	-2%
CCCCCCCNC(=O)C1(CC2CC(c3cccc(Br)c3)=NO2)CCN(C(=O)C2CCCC2)CC1 (stereo not drawn)	21µM*	2%	?	2%
Cc1csc(NC(=O)Nc2cccc(Cl)c2)n1	?	5%	23µM*	0%
Cc1ccc(-c2c[n+](CC(=O)Nc3ccc(C)cc3C)c3n2CCC3)cc1	?	1%	15µM*	.
Cn1cccc/c1=N\c1cccc[n+]1C	1.5µM*	6%	1µM*	-14%
Cn1cccc1C(=O)N1CCC2(CC1)CN(C(c1ccccc1)c1ccccc1)C2	?	.	12µM*	.
O=C(CSc1nc2ncc(Cl)cc2[nH]1)N1CCC(Cc2ccccc2)CC1	-30%	-3%	-8%	-3%
CCOC(=O)C1(CC2CCCCO2)CCN(Cc2nc3ccccc3[nH]2)CC1 (stereo not drawn)	?	0%	-10%	0%
Cc1cc2[nH]c3ccccc3c2c(C)n1	?	0%	16µM*	28µM*
CCOC(=O)c1ccc(NC(=O)c2c(NCc3sccc3C)sc3c2CCCCC3)cc1	12µM*	5%	21µM*	1%
CSc1nc(N(C)NC(=O)c2ccc(Cl)cc2)c2ccccc2n1	0.26µM*	8%	0.33µM*	?
Cc1ccccc1CNC(=O)CCC(=O)N1CCSc2ccccc21	?	-8%	?	-2%
Cc1cccc(-n2c(=S)[nH]c3sc4c(c3c2=O)CCc2ccccc2-4)c1	9.2µM*	2%	6.5µM*	.
Cc1c(CCOC(=O)CC23CC4CC(CC(C4)C2)C3)sc[n+]1CC(=O)c1ccccc1	21µM*	3%	15µM*	1%
CCOCc1cn(CC(=O)c2ccc(Cl)cc2)c(C)nc1=N	-3%	4%	-6%	-17%

Assay outcomes (PubChem)
